Mcl1 Bid PPI: disrupts binding of human Mcl-1 to Bid peptide. Q07820. TR-FRET Mcl-1/Bid-Dy647 peptide binding, 1536-well. inhibition, % at 21.7 µM. 220,000 compounds, 0.97% hits;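 active means compounds that cut the binding signal by more than half at the single screening dose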;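 further: His-tagged Mcl-1 with europium anti-His antibody binding Bid BH3 peptide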
Mcl-1 Bim block: disrupts Bim peptide binding to human Mcl-1. AID 1009. inhibition, % at 10 µM. Bead-based flow cytometry, Bim peptide-Mcl-1 binding. 190,000 compounds, 0.1% hits. Q07820; in the data active means inhibition above about 40%
Hck Nef HTS: inhibitors of human Hck kinase activated by Nef | P08631 | Recombinant Hck-YEEI plus Nef, Z-Lyte FRET kinase assay | inhibition, % at 20 µM | 220,000 compounds, 0.68% hits | AID 463187;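 active means Hck-Nef kinase inhibition above about 50%, limit read from the data; inactive means inhibition below that limit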
Mcl1-Noxa inh: disrupts binding of human Mcl-1 to Noxa peptide | Q07820 | TR-FRET Mcl-1/Noxa peptide binding, 2 h | inhibition, % at 21.7 µM | 220,000 compounds, 1.5% hits | AID 1022;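 active means compounds that cut the protein-peptide binding signal by more than 50% relative to plate controls in a single-dose test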;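 further: His-tagged Mcl-1 with rhodamine Noxa BH3 peptide and terbium anti-His antibody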
14-3-3 Bad inh: disrupts binding of bovine 14-3-3 zeta to phospho-Bad peptide; AID 781; inhibition, % at 21.7 µM; 220,000 compounds, 0.71% hits; TR-FRET 14-3-3zeta/Dy647-pBad peptide displacement, 1 h;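 active means inhibition above about 70%, limit read from the data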
eIF4E 4G PPI: inhibitors of eIF4E and eIF4G interaction in translation initiation | P63073+Q04637 | TR-FRET eIF4E-eIF4GI(517-606) binding, 2 h | inhibition, % at 21.7 µM | 220,000 compounds, 0.37% hits;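 active means inhibition above about 30%, limit read from the data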
Target sequence (P63073 whole entry, looked up): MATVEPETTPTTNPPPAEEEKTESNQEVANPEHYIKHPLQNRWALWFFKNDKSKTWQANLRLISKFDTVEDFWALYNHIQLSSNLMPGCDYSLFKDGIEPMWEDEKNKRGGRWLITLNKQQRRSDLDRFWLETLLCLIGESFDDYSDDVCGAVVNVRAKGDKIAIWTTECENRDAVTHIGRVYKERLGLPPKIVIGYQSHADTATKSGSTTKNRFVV
Target sequence (Q04637 whole entry, looked up): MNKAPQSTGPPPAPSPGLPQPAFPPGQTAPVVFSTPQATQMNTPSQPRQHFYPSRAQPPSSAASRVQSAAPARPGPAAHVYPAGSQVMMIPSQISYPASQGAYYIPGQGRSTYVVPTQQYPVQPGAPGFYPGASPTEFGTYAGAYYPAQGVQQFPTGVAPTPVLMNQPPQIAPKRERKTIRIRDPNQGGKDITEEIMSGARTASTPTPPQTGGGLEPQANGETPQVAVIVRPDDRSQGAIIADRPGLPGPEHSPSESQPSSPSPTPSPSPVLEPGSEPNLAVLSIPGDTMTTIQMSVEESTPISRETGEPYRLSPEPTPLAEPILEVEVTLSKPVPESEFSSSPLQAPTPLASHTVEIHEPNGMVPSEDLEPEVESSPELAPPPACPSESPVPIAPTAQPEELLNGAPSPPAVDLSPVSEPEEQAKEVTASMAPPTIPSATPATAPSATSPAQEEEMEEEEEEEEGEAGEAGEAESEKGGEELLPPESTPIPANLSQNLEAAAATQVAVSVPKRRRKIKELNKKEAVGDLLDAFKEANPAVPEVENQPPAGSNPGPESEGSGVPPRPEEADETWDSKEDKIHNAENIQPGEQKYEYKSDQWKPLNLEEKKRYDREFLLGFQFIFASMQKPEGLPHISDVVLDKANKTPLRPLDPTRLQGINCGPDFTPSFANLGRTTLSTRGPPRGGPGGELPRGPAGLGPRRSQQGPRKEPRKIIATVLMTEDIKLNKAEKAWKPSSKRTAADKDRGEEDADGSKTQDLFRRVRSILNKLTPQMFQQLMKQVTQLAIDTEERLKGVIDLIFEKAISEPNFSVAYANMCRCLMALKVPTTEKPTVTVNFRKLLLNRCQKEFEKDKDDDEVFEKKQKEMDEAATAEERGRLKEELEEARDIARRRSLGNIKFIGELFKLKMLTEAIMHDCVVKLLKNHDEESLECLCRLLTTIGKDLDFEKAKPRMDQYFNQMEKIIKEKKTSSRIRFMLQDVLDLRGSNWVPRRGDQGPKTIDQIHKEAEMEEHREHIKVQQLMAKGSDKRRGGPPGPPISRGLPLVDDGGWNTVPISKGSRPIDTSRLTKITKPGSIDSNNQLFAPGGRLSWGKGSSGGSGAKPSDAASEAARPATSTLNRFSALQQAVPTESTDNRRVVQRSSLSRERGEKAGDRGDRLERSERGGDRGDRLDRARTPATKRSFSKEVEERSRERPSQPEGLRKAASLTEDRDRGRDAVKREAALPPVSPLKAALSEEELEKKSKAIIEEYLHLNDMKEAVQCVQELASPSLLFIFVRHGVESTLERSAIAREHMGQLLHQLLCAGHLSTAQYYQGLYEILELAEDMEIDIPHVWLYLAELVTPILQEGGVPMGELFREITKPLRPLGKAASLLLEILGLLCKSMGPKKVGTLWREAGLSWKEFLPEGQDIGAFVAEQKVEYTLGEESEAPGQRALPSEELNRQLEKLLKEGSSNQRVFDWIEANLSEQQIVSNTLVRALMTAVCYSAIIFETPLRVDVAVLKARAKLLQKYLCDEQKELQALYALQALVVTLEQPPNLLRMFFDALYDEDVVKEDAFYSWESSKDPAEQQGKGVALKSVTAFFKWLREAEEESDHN
Hck Nef conf: Hck-Nef kinase inhibition, confirmation | shares compounds with Hck Nef HTS | Recombinant Hck-YEEI:Nef, Z-Lyte FRET kinase assay | calls only at 10 µM | 1,300 compounds, 28% hits | AID 463188;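 active means average inhibition of at least 50%, with Z-scores no higher than 3 in both the phospho-tyrosine peptide and fluorescence counterscreens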
Numbers stand for hits; 0 = inactive; - = no result shown; + = active, no number; [ ] = remark or other dose. In the library only some 3.5% were active in any assay of this set; here they are far more common.

SMILES	Mcl1 Bid PPI	Mcl-1 Bim block	Hck Nef HTS	Mcl1-Noxa inh	14-3-3 Bad inh	eIF4E 4G PPI	Hck Nef conf
N#C/C(=C\c1coc2ccc(O)cc2c1=O)C(=O)Nc1nc2ccccc2s1	0	-	64	0	0	0	0
CCOC(=O)c1cc(-c2ccc(/C=C3/C(=O)NC(=O)C(C#N)=C3C)o2)ccc1Cl	93.0	0	80.9	102.3	77.2[fluorescence artefact?]	58.6[fluorescence artefact?]	+
Cc1ccc(NC(=O)CN2C(=O)N/C(=C/c3cc(C)n(-c4ccc(C(=O)O)cc4)c3C)C2=O)cc1	0	0	56	76	0	0	0
O=C(Nc1ccc(Oc2ncnc3cc(Cl)ccc23)nc1)c1cccs1	0	-	0	0	0	0	-
Cc1ccccc1C(=O)NC(=S)Nc1ccc2[nH]c(=O)[nH]c2c1	0	0	0	0	0	0	-
O=C(O)c1ccc2c(c1)C(=O)/C(=C\c1ccco1)C2=O	0	0	61	66	0	0	+
Cc1[nH]c2ccccc2c1/C=N/Nc1ccccn1	0	0	65	0	0	0	+
COc1ccccc1CN(Cc1nc2ccccc2c(=O)[nH]1)S(=O)(=O)c1ccc2ccccc2c1	0	0	109.6	0	0	0	0
COc1ccc(CCN(Cc2cc3cccc(C)c3n3nnnc23)C(=O)c2ccncc2)cc1OC	0	0	0	0	0	0	-
CC/C=C/C(=O)N1CC2(CC(c3cccc(NC(=O)CC(c4ccccc4)c4ccccc4)c3)=NO2)C[C@@H]1C(N)=O (stereo partly drawn)	0	-	53	0	0	0	0
NS(=O)(=O)c1ccc(NC(=S)NCc2ccc(Cl)cc2)cc1	0	0	0	0	0	35	-
Cn1c2ccccc2c(=O)c2c(=O)n(Cc3ccco3)c(-c3ccc(C(C)(C)C)cc3)nc21	52	-	55	0	0	0	0
O=C(CSc1nc(-c2ccc(F)cc2)nc2c1Cc1ccccc1O2)Nc1ccc(C(=O)O)cc1	0	0	145	0	97	62	+
O=C(Nc1ncc(S(=O)(=O)c2ccc([N+](=O)[O-])cc2)s1)c1cccc2ccccc12	0	0	0	0	0	0	-
O=C(/C=C/c1ccc(S(=O)(=O)N2CCOCC2)cc1)NCc1ccccc1	0	0	0	0	0	0	-
COc1ccc2ccc(=O)oc2c1	0	0	0	0	0	0	-
CCc1ccc2nc3nc(C)cc(C)c3c(N)c2c1	0	0	0	0	0	0	-
COCCN1C=C(C(=O)OC)C(c2ccccc2Cl)C(C(=O)OC)=C1	0	0	153	0	0	0	-
O=[N+]([O-])c1cccc(/C=N/n2c(-c3cccnc3)n[nH]c2=S)c1	0	0	0	0	0	0	-
CSc1cccc(NC(=O)CN(C)S(=O)(=O)c2ccc(F)cc2)c1	0	0	0	0	0	0	-
O=C(CCOc1ccccc1)Nc1ccc([N+](=O)[O-])cc1	0	0	0	0	0	0	-
COCCCNC(=O)c1cc(C(=O)c2ccccc2Br)c[nH]1	0	0	0	0	0	0	-
O=C(COc1cccnc1[N+](=O)[O-])NCCc1ccc(F)cc1	0	0	0	0	0	0	-
COc1ccccc1C(=O)C1CCCN(C(=O)c2ccccn2)C1 (stereo not drawn)	0	0	0	0	0	0	-
Cn1cccc1/C=C1\SC(=Nc2cccc(O)c2)NC1=O	0	-	85	0	0	0	+
SMILES	Mcl1 Bid PPI	Mcl-1 Bim block	Hck Nef HTS	Mcl1-Noxa inh	14-3-3 Bad inh	eIF4E 4G PPI	Hck Nef conf
NC(=S)n1[nH]c(-c2ccc([N+](=O)[O-])cc2)c(N=Nc2cccc(Cl)c2)c1=O	81.5	0	-	92.6	88.3	0	+
CSc1c(CC(=O)Nc2ccccc2Cl)n(Cc2ccccc2)c2ccccc12	0	0	0	-	0	0	-
Cc1cc(C)c2c(N)c3ccccc3nc2n1	0	0	53	0	0	0	0
Cc1ccccc1Nc1nc(-c2sc(NC(=O)c3ccc([N+](=O)[O-])cc3)nc2C)cs1	0	0	0	0	0	0	-
CN1C(=O)N(C)C2(c3ccccc3)NC(=O)NC12c1ccccc1 (stereo not drawn)	0	0	0	0	0	0	-
Fc1ccccc1Nc1nc(-c2ccncc2)nc2ccccc12	0	0	0	0	0	0	-
N#C/C(=C\c1coc2ccccc2c1=O)C(N)=S	0	0	0	0	0	0	-
O=C(NCC1(N2CCOCC2)CCCCC1)c1cccc(S(=O)(=O)N2CCc3ccccc3C2)c1	0	0	0	0	0	0	-
CC(=O)Nc1ccc(S(=O)(=O)NCc2ccc(C(=O)NCc3ccc4c(c3)OCO4)cc2)cc1	0	0	0	0	0	0	-
COC(=O)Cc1[nH]nc2c1C(c1ccc(O)c(OC)c1)C(C#N)=C(N)O2 (stereo not drawn)	0	-	0	0	0	0	-
CCOCCCNC(=S)NCCCNc1nc2cc3c(cc2cc1C#N)OCO3	0	0	0	0	0	0	-
COc1ccc(CNC(=O)CCS(=O)(=O)Cc2cccc(Cl)c2)c(OC)c1	0	0	0	0	0	0	-
CC1=C(C#N)C(=O)NC(=O)/C1=C\c1ccc(-c2ccc(C)cc2[N+](=O)[O-])o1	75.2	0	99.8	94.5	0	32.6	+
Cc1cc(=O)oc2cc(OCc3ccc(C(=O)OCC(=O)Nc4ccc(N(C)C)cc4)cc3)ccc12	91.9	0	146.7	95.6	79.1	0	0
O=[N+]([O-])c1ccc2[nH]nc(-c3ccccc3)c2c1	0	44	0	0	0	0	-
c1ccc(-c2oc3ncnc(NCCN4CCOCC4)c3c2-c2ccccc2)cc1	0	0	83	0	0	0	+
O=C(Nc1cccc(Cl)c1)c1ccc2c(=O)n3c(nc2c1)CCCCC3	0	0	0	0	0	0	-
CC(=O)Nc1sc(N/N=C/c2ccccc2F)nc1-c1ccc(C)cc1	0	-	0	0	0	0	-
Cc1c(-n2c(O)c(C3=c4ccccc4=NC3=O)sc2=S)c(=O)n(-c2ccccc2)n1C	0	0	100	53	0	0	+
O=C(c1c[nH]c(C(=O)C(Cl)(Cl)Cl)c1)c1ccccc1Br	0	0	79.3	0	0	0	0
COc1ccccc1C(=O)Nc1ccc(-c2nnn(CC(=O)NCc3ccco3)n2)cc1	0	-	51	0	0	0	0
Nc1nn2cc(-c3ccccc3)nc2c2ccccc12	0	0	50.5	0	0	0	+
O=C(NC1CC1)C1CCN(c2ncnc3c2sc2cccc(F)c23)CC1	0	0	0	0	0	0	-
Cc1ccc2ccc(C(Nc3ccccn3)c3ccccc3)c(O)c2n1 (stereo not drawn)	0	0	0	0	0	0	-
O=C(Nc1ccc(S(=O)(=O)N2CCCCC2)cc1)C1CCCN(C(=O)c2ccc(Cl)cc2)C1 (stereo not drawn)	0	0	0	0	0	0	-
NC(=O)c1c(NC(=O)Cn2nc(C(=O)O)c3ccccc3c2=O)sc2c1CCC2	0	-	91.0	0	0	0	0
C/C=C/c1ccc(OCCCCn2cncn2)c(OC)c1	57	0	0	0	75	0	-

Source: PubChem BioAssay
